The source made the active and inactive calls. Rule for the calls: active = hit-call score of the fitted dose curve at least 0.9, where 1 is the maximum; inactive = score below 0.9.
Tests used:
Conditions in all cases: mRNA level, 48 h; actives raise or lower the signal
[1] = read-out: Early growth response protein 1 (EGR1) transcription factor, EGR1 (gene 1958); assay: LTEA_HepaRG_EGR1: Life Technologies and Expression Analysis (LTEA) Assay for Early growth response protein 1 (EGR1) transcription factor using HepaRG (AID 2283490)
In short: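 HepaRG, 48 h exposure, 8-pt half-log series from 100 uM, 0.5% DMSO vehicle; EGR1 transcript by TaqMan qRT-PCR (Fluidigm array), housekeeping-normalized; bidirectional fit relative to DMSO baseline.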

[2] = read-out: Ezrin (EZR), EZR (gene 7430); assay: LTEA_HepaRG_EZR: Life Technologies and Expression Analysis (LTEA) Assay for Ezrin (EZR) using HepaRG (AID 2283491)
In short: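 EZR transcript levels came from Fluidigm qRT-PCR and were normalized to three housekeeping genes after 48 h chemical exposure of HepaRG cells. Dosing used an 8-point half-log series with a 100 uM top concentration in 0.5% DMSO, tested in duplicate; both directions were fitted versus vehicle.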

[3] = read-out: Cytochrome P450 3A7 (Homo sapiens) (UniProt P24462); assay: LTEA_HepaRG_CYP3A7: Life Technologies and Expression Analysis (LTEA) Assay for CYP3A7 using HepaRG (AID 2283492)
In short: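 HepaRG cells plated 48 h, then dosed in serum-free induction medium for 48 h at 8 concentrations (top 100 uM, half-log steps, 0.5% DMSO). CYP3A7 mRNA by qRT-PCR, normalised to ACTB/GAPDH/POLR2A; bidirectional fit versus DMSO.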

CYP3A5 (gene 1577) = assay: LTEA_HepaRG_CYP3A5: Life Technologies and Expression Analysis (LTEA) Assay for CYP3A5 using HepaRG (AID 2283493)
In short: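 Readout was CYP3A5 mRNA by qRT-PCR. HepaRG cultures were exposed for 48 h in serum-free induction medium to chemicals at up to 100 uM, and responses were fitted in both directions relative to DMSO vehicle.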

[4] = read-out: Cytochrome P450 4A22 (Homo sapiens) (UniProt Q5TCH4); assay: LTEA_HepaRG_CYP4A22: Life Technologies and Expression Analysis (LTEA) Assay for Cytochrome P450 4A22 (CYP4A22) using HepaRG (AID 2283495)
In short: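 qRT-PCR of CYP4A22 mRNA (Fluidigm TaqMan, normalized to three housekeeping genes) after 48 h chemical exposure of HepaRG cells; 8-point half-log series, top 100 uM, 0.5% DMSO vehicle. Bidirectional curve fitting vs DMSO baseline.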

[5] = read-out: Cytochrome P450 7A1 (Homo sapiens) (UniProt P22680); assay: LTEA_HepaRG_CYP7A1: Life Technologies and Expression Analysis (LTEA) Assay for Cytochrome P450 7A1 (CYP7A1) using HepaRG (AID 2283496)
In short: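 Using 0.5% DMSO as vehicle and baseline, chemicals were tested in duplicate over an 8-point range from 100 uM on HepaRG cells for 48 h; qRT-PCR signals were normalised to ACTB, GAPDH and POLR2A.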

[6] = read-out: Glutathione S-Transferase (GSTA2), GSTA2 (gene 2939); assay: LTEA_HepaRG_GSTA2: Life Technologies and Expression Analysis (LTEA) Assay for Glutathione S-Transferase (GSTA2) using HepaRG (AID 2283497)
In short: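 qRT-PCR readout of GSTA2 transcript, normalized to three housekeeping genes, fitted bidirectionally against 0.5% DMSO baseline. Differentiated HepaRG cells received compound for 48 h at 8 concentrations (top 100 uM, half-log steps).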

[7] = read-out: Glutamate-cysteine ligase catalytic (GCLC), GCLC (gene 2729); assay: LTEA_HepaRG_GCLC: Life Technologies and Expression Analysis (LTEA) Assay for Glutamate-cysteine ligase catalytic (GCLC) using HepaRG (AID 2283498)
In short: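 HepaRG, 48 h exposure, 8-pt half-log series from 100 uM, 0.5% DMSO vehicle; TaqMan qRT-PCR for GCLC mRNA, housekeeping-normalized; bidirectional curve fit vs DMSO baseline.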

[8] = read-out: growth arrest and DNA damage 45 (GADD45G), GADD45G (gene 10912); assay: LTEA_HepaRG_GADD45G: Life Technologies and Expression Analysis (LTEA) Assay for growth arrest and DNA damage 45 (GADD45G) using HepaRG (AID 2283499)
In short: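 Differentiated human HepaRG cells in serum-free induction medium were exposed for 48 h to 8 half-log concentrations up to 100 uM in 0.5% DMSO, in duplicate. GADD45G mRNA was measured by TaqMan qRT-PCR, normalised to ACTB, GAPDH and POLR2A, and fitted bidirectionally against DMSO.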

[9] = read-out: Glutamate-cysteine ligase regulatory (GCLM), GCLM (gene 2730); assay: LTEA_HepaRG_GCLM: Life Technologies and Expression Analysis (LTEA) Assay for Glutamate-cysteine ligase regulatory (GCLM) using HepaRG (AID 2283500)
In short: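 In this multiplexed HepaRG gene-expression assay, GCLM mRNA change after 48 h treatment (8 concentrations, max 100 uM) was scored against DMSO by bidirectional curve fitting.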

[10] = read-out: Glutathione S-transferase M3 (GSTM3), GSTM3 (gene 2947); assay: LTEA_HepaRG_GSTM3: Life Technologies and Expression Analysis (LTEA) Assay for Glutathione S-transferase M3 (GSTM3) using HepaRG (AID 2283501)
In short: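 Differentiated HepaRG cells in serum-free induction medium were exposed in duplicate for 48 h to 8 half-log concentrations up to 100 uM in 0.5% DMSO. GSTM3 mRNA was measured by TaqMan qRT-PCR, normalized to ACTB/GAPDH/POLR2A, and fitted bidirectionally versus DMSO.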

[11] = read-out: Heat shock 70 kDa protein 1 (HSPA1A), gene 3303; assay: LTEA_HepaRG_HSPA1A: Life Technologies and Expression Analysis (LTEA) Assay for Heat shock 70 kDa protein 1 (HSPA1A) using HepaRG (AID 2283502)
In short: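 An oxidative-stress marker readout: HepaRG cells treated 48 h in duplicate with an eight-point series (highest 100 uM) had HSPA1A mRNA quantified by TaqMan qRT-PCR. Activity was fitted in both directions using 0.5% DMSO as baseline.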

[12] = read-out: 3-Hydroxy-3-Methylglutaryl-CoA Synthase 2 (HMGCS2), HMGCS2 (gene 3158); assay: LTEA_HepaRG_HMGCS2: Life Technologies and Expression Analysis (LTEA) Assay for 3-Hydroxy-3-Methylglutaryl-CoA Synthase 2 (HMGCS2) using HepaRG (AID 2283504)
In short: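 Differentiated human HepaRG cells were exposed in duplicate for 48 h in serum-free induction medium to eight concentrations (top 100 uM, half-log steps, 0.5% DMSO). HMGCS2 mRNA was quantified by TaqMan qRT-PCR, normalised to ACTB, GAPDH and POLR2A, then fitted bidirectionally against DMSO.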

HGF (gene 3082) = assay: LTEA_HepaRG_HGF: Life Technologies and Expression Analysis (LTEA) Assay for Hepatocyte Growth Facto (HGF) using HepaRG (AID 2283505)
In short: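 Differentiated human HepaRG cells in serum-free induction medium were exposed in duplicate for 48 h to eight concentrations (top 100 uM, half-log steps, 0.5% DMSO). HGF mRNA was quantified by qRT-PCR, normalized to ACTB, GAPDH and POLR2A.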

[13] = read-out: Insulin Like Growth Factor 1 (IGF1), IGF1 (gene 3479); assay: LTEA_HepaRG_IGF1: Life Technologies and Expression Analysis (LTEA) Assay for Insulin Like Growth Factor 1 (IGF1) using HepaRG (AID 2283506)
In short: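 Endpoint: IGF1 mRNA change by qRT-PCR, housekeeping-normalized, fitted bidirectionally relative to 0.5% DMSO vehicle. Human HepaRG cells were treated 48 h in serum-free induction medium, eight half-log concentrations topping at 100 uM.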

[14] = read-out: Intercellular Adhesion Molecule 1 (ICAM1), ICAM1 (gene 3383); assay: LTEA_HepaRG_ICAM1: Life Technologies and Expression Analysis (LTEA) Assay for Intercellular Adhesion Molecule 1 (ICAM1) using HepaRG (AID 2283507)
In short: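 Differentiated HepaRG cells in serum-free induction medium were exposed in duplicate for 48 h to eight half-log concentrations up to 100 uM in 0.5% DMSO. Transcript levels were measured by qRT-PCR normalized to ACTB, GAPDH and POLR2A; bidirectional fits relative to DMSO.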

[15] = read-out: Insulin-like growth factor-binding protein 1 (IGFBP1), IGFBP1 (gene 3484); assay: LTEA_HepaRG_IGFBP1: Life Technologies and Expression Analysis (LTEA) Assay for Insulin-like growth factor-binding protein 1 (IGFBP1) using HepaRG (AID 2283508)
In short: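 Differentiated human HepaRG cells in serum-free induction medium were exposed in duplicate for 48 h to eight concentrations, top 100 uM with half-log dilutions, in 0.5% DMSO. Transcript levels came from qRT-PCR normalised to ACTB, GAPDH and POLR2A, fitted bidirectionally against DMSO.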

[16] = read-out: Interleukin 6 (IL6), IL6 (gene 3569); assay: LTEA_HepaRG_IL6: Life Technologies and Expression Analysis (LTEA) Assay for Interleukin 6 (IL6) using HepaRG (AID 2283509)
In short: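 qRT-PCR read-out of IL6 transcript, normalized to three housekeeping genes, after 48 h chemical exposure of HepaRG cells; 8-point half-log series, top 100 uM, 0.5% DMSO vehicle. Bidirectional curve fitting against DMSO baseline.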

[17] = read-out: Interleukin 6 Receptor (IL6R), IL6R (gene 3570); assay: LTEA_HepaRG_IL6R: Life Technologies and Expression Analysis (LTEA) Assay for Interleukin 6 Receptor (IL6R) using HepaRG (AID 2283510)
In short: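 In this HepaRG screen, test chemicals act on cells for 48 h at up to 100 uM (eight half-log points, duplicate wells). IL6R expression is quantified by qRT-PCR after normalization to ACTB, GAPDH and POLR2A, with DMSO as baseline.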

[18] = read-out: Potassium channel subfamily K member 1 (KCNK1), KCNK1 (gene 3775); assay: LTEA_HepaRG_KCNK1: Life Technologies and Expression Analysis (LTEA) Assay for Potassium channel subfamily K member 1 (KCNK1) using HepaRG (AID 2283511)
In short: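 HepaRG, 48 h exposure, 8-pt half-log series top 100 uM, 0.5% DMSO vehicle, duplicates. Readout: KCNK1 transcript by qRT-PCR (Fluidigm array), housekeeping-normalized; bidirectional curve fit relative to DMSO baseline.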

Measured: outcome

Sequence of Cytochrome P450 3A7 (Homo sapiens) (P24462 whole entry, looked up): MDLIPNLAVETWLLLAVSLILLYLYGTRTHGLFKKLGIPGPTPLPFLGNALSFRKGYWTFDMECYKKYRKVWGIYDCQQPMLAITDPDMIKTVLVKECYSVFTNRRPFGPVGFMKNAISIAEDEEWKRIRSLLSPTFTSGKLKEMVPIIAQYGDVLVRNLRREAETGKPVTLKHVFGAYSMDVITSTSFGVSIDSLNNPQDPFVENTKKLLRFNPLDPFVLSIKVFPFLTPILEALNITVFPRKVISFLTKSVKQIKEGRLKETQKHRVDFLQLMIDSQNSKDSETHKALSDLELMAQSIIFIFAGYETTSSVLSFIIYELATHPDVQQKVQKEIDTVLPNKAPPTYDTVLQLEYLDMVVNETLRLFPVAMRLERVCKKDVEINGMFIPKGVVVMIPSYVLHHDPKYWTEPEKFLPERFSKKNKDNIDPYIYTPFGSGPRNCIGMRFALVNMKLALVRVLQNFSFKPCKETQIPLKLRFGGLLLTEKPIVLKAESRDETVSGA

O=C(CCl)c1ccccc1
inactive: all assays above

O=[N+]([O-])c1ccc(Cl)cc1
inactive: all assays above

From PubChem BioAssay (EPA / NIEHS)
